How the values were obtained:
[1] = system: CLZ3 (HCA2 human fibroblast dual HR-NHEJ reporter); test: NHEJ repair efficiency (GFP+ cells) relative to control (log10 fold); higher = more non-homologous end joining; settings: 5 µM; doxycycline 0.5 ug/mL
[2] = system: CLZ3 (HCA2 human fibroblast dual HR-NHEJ reporter); test: HR repair efficiency (tdTomato+ cells) relative to control (log10 fold); higher = more homologous recombination; settings: 5 µM; doxycycline 0.5 ug/mL
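Wherever HR repair efficiency (tdTomato+ cells) relative to control is given: compound given one day before doxycycline, which switches on I-SceI endonuclease expression to create double-strand breaks within the integrated reporter.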
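Wherever NHEJ repair efficiency (GFP+ cells) relative to control is given: compound given one day ahead of doxycycline, which switches on I-SceI endonuclease to cut the chromosomally integrated reporter and create DSBs.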

Row | Structure (SMILES) | NHEJ repair efficiency (log10) [1] | HR repair efficiency (log10) [2]
1 | COc1cc(/C=C/C(=O)CC(=O)/C=C/c2ccc(O)c(OC)c2)ccc1O [Curcumin] | 0.317 | -0.113
2 | CC1(C)[C@@H](O[C@H]2O[C@H](C(=O)O)[C@@H](O)[C@H](O)[C@H]2O[C@@H]2O[C@H](C(=O)O)[C@@H](O)[C@H](O)[C@H]2O)CC[C@]2(C)[C@H]3C(=O)C=C4[C@@H]5C[C@@](C)(C(=O)O)CC[C@]5(C)CC[C@@]4(C)[C@]3(C)CC[C@@H]12 [Monoammonium Glycyrrhizinate] | 0.137 | -0.00605
3 | COc1ccc([C@@H]2OC[C@H]3[C@@H]2CO[C@@H]3c2ccc3c(c2)OCO3)cc1OC [Fargesin] | 0.0593 | 0.116
4 | COc1cc(C(=O)O)cc(OC)c1O [Syringic acid] | -0.0271 | -0.177
5 | Cc1cc(O)c2c(c1)C(=O)c1cccc(O)c1C2=O [Chrysophanol] | 0.0473 | 0.134
6 | COc1cc2c(cc1O)CC[n+]1cc3c(OC)c(OC)ccc3cc1-2 [Jateorrhizine] | -0.216 | -0.189
7 | Cc1cc(O)c(C(=O)CCC(C)C)c(=O)o1 [Pogostone] | -0.0825 | -0.0091
8 | COc1cc2c(c(O)c1OC)-c1c(cc(OC)c(OC)c1OC)C[C@@H](C)[C@@H](C)C2 [Schisanhenol] | -0.161 | -0.0391
9 | COc1cc2c(cc1O)C[C@H]1c3cc(O)c(OC)cc3CC[N@@+]1(C)C2 [Phellodendrine] | 0.199 | -0.099
10 | COc1cc(O)c(C(C)=O)cc1S(=O)(=O)O [Sodium Paeonol Sulfonate] | 0.0246 | 0.0512
